Screening data deposited in PubChem BioAssay by National Center for Advancing Translational Sciences (NCATS).
HCMV antiviral: blocks human cytomegalovirus replication. HFF cells, HCMV-luciferase reporter, 72 h; stronger effect = lower value. activity change, negative = inhibition, % at 57.5 µM. 4.5% of 410,000 active. AID 1259415; in the data active = activity change below about -60%; inconclusive = no clear call, values can overlap the other calls; inactive = above about -39%
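Human foreskin fibroblasts infected with luciferase-reporter HCMV at MOI 1 PFU/cell, compounds at two doses. Luciferase measured 72 h post infection; normalized to buffer-only basal and Salinomycin (10uM) controls.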
Pf growth 48h: inhibits P. falciparum growth in the first generation, 48 h | P. falciparum luciferase growth in erythrocytes, 48 h | Potency, µM (titrated, usually from 28.7 µM), hits mostly inhibitors | 5.9% of 310,000 active | AID 504832
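First compound was added to culture medium, then infected red cells at 0.1% parasitemia and 2% hematocrit (final). After incubation at 37 C under 5% CO2, luciferase detection reagent was dispensed and light output recorded.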
Pf growth 96h: inhibits malaria parasite growth, 96 h | P. falciparum luciferase reporter growth, 96 h | Potency, µM (doses to about 28.7 µM), usual class: inhibitors | 6.9% of 320,000 active
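Parasite growth measured via integrated firefly luciferase reporter in P. falciparum. Infected erythrocytes at 2% hematocrit, 0.05% parasitemia final were treated 96 hours at 37 C under 5% CO2, and luminescence was read.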
Sm TGR block: S. mansoni TGR enzyme inhibition; Q962Y6; AID 485364; 3% of 360,000 active; Potency, µM (top dose mostly 114 µM), most hits filed as inhibitors; purified TGR, DTNB reduction, TNB absorbance 405 nm; note: nearly all actives have a fitted effect of over 60% in size
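TGR 20 nM + NADPH 100 uM (dispensed conc.), cpd preinc 15 min RT; start with NADPH (500 uM addition) then DTNB (15 mM addition). Kinetic TNB absorbance, 405 nm filter. Four-parameter Hill fit across titration.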
FBPA Giardia inh: inhibitors of Giardia lamblia fructose-1,6-bisphosphate aldolase; AID 2451; 0.71% of 290,000 active; Potency, µM (series often up to 59.6 µM), usual class: inhibitors; A8B2U2; purified Giardia FBPA; note: nearly all actives have a fitted effect of over 55% in size
Target sequence (A8B2U2 whole entry, looked up): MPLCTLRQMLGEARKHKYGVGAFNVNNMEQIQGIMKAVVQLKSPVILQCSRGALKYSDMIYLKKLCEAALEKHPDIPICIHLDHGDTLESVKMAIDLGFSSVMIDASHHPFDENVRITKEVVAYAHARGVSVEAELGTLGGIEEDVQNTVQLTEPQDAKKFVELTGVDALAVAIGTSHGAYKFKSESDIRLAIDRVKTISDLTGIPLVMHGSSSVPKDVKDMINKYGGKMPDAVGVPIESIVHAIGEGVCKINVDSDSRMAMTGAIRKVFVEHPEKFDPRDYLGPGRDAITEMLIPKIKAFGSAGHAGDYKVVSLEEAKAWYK
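40 nM FBPA preincubated 10 min at RT with compound (up to 57.5 uM final), then substrate plus GAPDH/TPI/NAD/arsenate coupling and diaphorase/resazurin added. Fluorescence read after 20 min at RT, 525/598 nm.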
Large screens that a line does not name were inactive. An excerpt weighted towards active compounds, which were near 14% of everything screened. Unless noted, calls come from the whole dose curve; as a rule, active = well fitted curve in the direction sought with a large enough effect; inconclusive = small, poorly fitted or top-dose-only effect, or another doubt; inactive = no such curve, though single readings can be large; an effect the other way counts as inactive or inconclusive.

O=C(N/N=C/c1ccco1)c1cc(-c2cccc(Br)c2)nc2ccccc12	HCMV antiviral -62.6, Pf growth 48h inconclusive, Pf growth 96h inconclusive
Oc1ccccc1-c1cc(C(F)(F)C(F)F)nc(-c2ccccc2)n1	Sm TGR block 89µM
COc1ccc(OC)c(NC(=O)CSc2cn(CC(=O)N3CCCCCC3)c3ccccc23)c1	HCMV antiviral inconclusive (no result: Pf growth 48h, Pf growth 96h, FBPA Giardia inh)
COc1ccc(CCNC(=O)c2c(C)oc3nc(C)nc(N4CCOCC4)c23)cc1OC	none (no result: Pf growth 48h, Pf growth 96h, FBPA Giardia inh)
CCOc1ccc(CC(=O)NC2CC(=O)N(c3ccc(C)c(C)c3)C2)cc1 (centres undefined)	none (no result: Pf growth 48h, Pf growth 96h, FBPA Giardia inh)
Cc1sc2ncnc(N3CCN(S(=O)(=O)c4ccc(Br)cc4)CC3)c2c1C	none (no result: Pf growth 48h, Pf growth 96h, Sm TGR block, FBPA Giardia inh)
CCC(=O)c1ccc(NC(C)=O)cc1O	Pf growth 48h inconclusive
CN1CCC(Oc2ccccc2Sc2ccccc2)CC1	HCMV antiviral -76.7, Pf growth 48h inconclusive, Pf growth 96h 13.1µM
O=c1[nH]c2ccccc2n1C1CCN(C(c2cccs2)c2nnnn2Cc2ccccc2)CC1 (centres undefined)	HCMV antiviral -95.9 (no result: Pf growth 48h, Pf growth 96h, Sm TGR block, FBPA Giardia inh)
CCn1nc(C)c(NC(=O)/C=C/c2cnn(C)c2C)c1C	none
CCOC(=O)CN1C(=O)C(Sc2n[nH]c(-c3ccccc3)n2)CCc2ccccc21 (centres undefined)	Pf growth 96h 5.86µM (no result: Pf growth 48h)
C[C@@H]1NS(=O)(=O)c2ccc(F)cc2O[C@@H]1c1ccccc1	none (no result: Pf growth 48h, Pf growth 96h, Sm TGR block, FBPA Giardia inh)
Oc1ccc(C[C@@H]2CNCCN2CC2CCCCC2)cc1	HCMV antiviral inconclusive, Pf growth 48h inconclusive, Pf growth 96h inconclusive (no result: FBPA Giardia inh)
O=C(CN1C(=O)NC2(CCCC2)C1=O)NCCN1C(=O)S/C(=C\c2ccccc2F)C1=O	Pf growth 48h inconclusive, Pf growth 96h 4.65µM (no result: FBPA Giardia inh)
O=C(O)C1C2CCC(O2)C1C(=O)Nc1ccc(Cl)cc1 (centres undefined)	HCMV antiviral inconclusive (no result: Sm TGR block)
Cc1ccc(S(=O)(=O)N2CCN(C(=O)C3CCN(c4ncnc5sc(C)c(C)c45)CC3)CC2)c(C)c1	HCMV antiviral -80 (no result: Pf growth 48h, Pf growth 96h, Sm TGR block, FBPA Giardia inh)
CC(C)CCNC(=O)CCS(=O)(=O)c1cccc2nonc12	Pf growth 96h 12µM
CCN(CC(=O)Nc1ccc(OC)cc1)C(=O)c1ccc(OCc2c(C)noc2C)cc1	none (no result: Pf growth 48h, Pf growth 96h, Sm TGR block, FBPA Giardia inh)
Cc1ccccc1NN=Nc1nc2c([nH]1)c(=O)n(C)c(=O)n2C	Sm TGR block 56.2µM
CCc1nc(N)c(C#N)c(-c2ccco2)c1C	none
O=c1c2ccccc2nc(/C=C/c2ccccc2)n1-c1ccccc1F	none (no result: Pf growth 48h, Pf growth 96h, FBPA Giardia inh)
COc1ccc(NC(=O)C(c2ccc(C)cc2)N(C)C(=O)/C=C\c2ccc3c(c2)OCO3)cc1 (centres undefined)	none (no result: Pf growth 48h, Pf growth 96h, FBPA Giardia inh)
CSc1ccccc1C(=O)N1CCCCC1	Pf growth 96h inconclusive
COc1cc2c(c(OC)c1OC)-c1ccc(SC)c(=O)cc1C(NC=O)CC2 (centres undefined)	HCMV antiviral -97 (no result: Pf growth 48h, Pf growth 96h, Sm TGR block, FBPA Giardia inh)
CN(C)S(=O)(=O)N1CCC(Oc2ccc(C(=O)NC3CCCCC3)cc2)CC1	Pf growth 48h inconclusive, Pf growth 96h 13µM
Cc1cc(SCC(=O)N(C)C2CCS(=O)(=O)C2)nc2c(C)cccc12 (centres undefined)	none
CCOc1ccccc1-n1nnnc1SCC(=O)NC(=O)NCc1ccco1	Pf growth 48h inconclusive, Sm TGR block 45µM
Cc1[nH]c2ccc(C(=O)N3CCN(c4ccccn4)CC3)cc2c1C	Sm TGR block inconclusive
COc1ccc(S(=O)(=O)N(C)CC(=O)N2CCN(c3ccc(F)cc3)CC2)cc1OC	none (no result: Pf growth 96h)
CCC(=O)N1c2ccccc2CC1C(=O)NCc1cccc(OC)c1OC (centres undefined)	none (no result: Pf growth 48h, Pf growth 96h, FBPA Giardia inh)
COc1ccc(-c2nn(Cc3ccccc3)cc2C(=O)N2CCN(c3ccccn3)CC2)cc1OC	Pf growth 48h inconclusive, Pf growth 96h inconclusive (no result: FBPA Giardia inh)
CC(=O)N1CCN(S(=O)(=O)c2cccc(C(=O)Nc3cc(C(F)(F)F)ccc3N3CCOCC3)c2)CC1	Pf growth 48h inconclusive, Pf growth 96h inconclusive (no result: FBPA Giardia inh)
COC(=O)c1ccc(CNC(=O)c2ccc(S(=O)(=O)N3CCCC(C)C3)cc2)cc1 (centres undefined)	Pf growth 48h 13µM, Pf growth 96h inconclusive (no result: FBPA Giardia inh)
Cc1ccc(NC(=O)CCN2CCC(Cc3ccccc3)CC2)cc1	Pf growth 48h 7.4µM, Pf growth 96h 10µM
Cc1ccc(OCC(=O)OCCN2C(=O)c3ccccc3C2=O)cc1C	Pf growth 96h 1.85µM
COc1cc2c(cc1OC)C(Cc1ccc(O)cc1)NCC2 (centres undefined)	HCMV antiviral -79
